Several values for one entry are separate records, joined by “and”; a condition that tells them apart may be missing. Identical values can stand only once. Compounds without any hit were thinned out: in the full panel of roughly 83,000, 20% have a hit.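 In brief: 96-well plates, 48 h treatment, single concentration, percent growth endpoint.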 Activity calls are given as the source filed them. How the source made its calls: active means growth percent below 10; inactive means the rest.

Some test systems named below: HCT-15 colon; HT29 colon; SNB-75 CNS; SNB-19 CNS; U251 CNS; PC-3 prostate; SK-MEL-5 melanoma; UACC-62 melanoma; LOX IMVI melanoma; SK-MEL-28 melanoma; SK-MEL-2 melanoma; EKVX NSCLC; SN12C renal; UO-31 renal; TK-10 renal; ACHN renal; A498 renal; CCRF-CEM leukemia; MOLT-4 leukemia; CAKI-1 renal.
Assay in all cases: NCI-60 one-dose screen, 48 h (100 = growth as untreated, 0 = no growth, -100 = all killed)
What all share (conditions): 10 µM unless noted

Take `O=C1C=CC(=O)N1c1ccc2ccccc2c1`: the growth in the test with HCT-15 colon was 56.3% (inactive) and 91.1% (inactive); in the test with HT29 colon, -42.9% (active) and 32.6% (inactive); in the test with SNB-75 CNS it was 88.9% (inactive) and 105% (inactive); in the test with SNB-19 CNS, 103% (inactive) and 107% (inactive); in the test with U251 CNS, 95.9% (inactive) and 96.5% (inactive); with PC-3 prostate, 91% (inactive) and 90% (inactive). The growth in the test on SK-MEL-5 melanoma is 106% (inactive) and 102% (inactive); in the test on UACC-62 melanoma it was 98.8% (inactive) and 93.6% (inactive); in the test with LOX IMVI melanoma, 91.6% (inactive) and 77.6% (inactive); in the test with SK-MEL-28 melanoma, 110% (inactive) and 116% (inactive); with SK-MEL-2 melanoma, 98.2% (inactive) and 101% (inactive); in the test with EKVX NSCLC, 112% (inactive) and 95% (inactive). Further, the growth was 99.3% (inactive) and 91.1% (inactive) with SN12C renal; 68.3% (inactive) and 72.8% (inactive) with UO-31 renal; 96.2% (inactive) and 36.7% (inactive) in the test on TK-10 renal; 38% (inactive) and 50.3% (inactive) in the test with ACHN renal; 101% (inactive) with A498 renal; 41.3% (inactive) and 33.4% (inactive) in the test with CCRF-CEM leukemia. The growth in the test with MOLT-4 leukemia is 49.7% (inactive) and 37.1% (inactive).

Regarding `CCOC(=O)C(=Cc1ccc(C#N)cc1)C(=O)OCC`, the growth was -21% (active) in the test with HCT-15 colon; -39.7% (active) with HT29 colon; 42.9% (inactive) in the test with SNB-75 CNS; 65.2% (inactive) in the test on SNB-19 CNS; 50.3% (inactive) in the test with U251 CNS; 33.3% (inactive) with PC-3 prostate. In addition, the growth in the test with SK-MEL-5 melanoma is 59.6% (inactive); in the test with UACC-62 melanoma, 10.6% (inactive); in the test with LOX IMVI melanoma, -54.9% (active); in the test with SK-MEL-28 melanoma, -17.7% (active); in the test with SK-MEL-2 melanoma, 42.9% (inactive); in the test with EKVX NSCLC, 77.2% (inactive). The growth was 45.9% (inactive) with SN12C renal; -33.9% (active) with UO-31 renal; -1.52% (active) in the test on TK-10 renal; -64.7% (active) in the test with ACHN renal; 82.3% (inactive) with A498 renal; 2.95% (active) in the test with CCRF-CEM leukemia. Further, the growth with MOLT-4 leukemia is 10.6% (inactive).

As to `CCCCCCCCCCCCCCCCCCn1cc(COc2ccc(C=O)cc2)nn1`, the growth in the test with HCT-15 colon was 95.9% (inactive); in the test on HT29 colon, 91.6% (inactive); in the test on SNB-75 CNS it was 104% (inactive); in the test on SNB-19 CNS, 97.5% (inactive); with U251 CNS, 107% (inactive); in the test on PC-3 prostate, 99% (inactive). Further, the growth was 103% (inactive) in the test with SK-MEL-5 melanoma; 91.2% (inactive) with UACC-62 melanoma; 85.5% (inactive) in the test with LOX IMVI melanoma; 109% (inactive) in the test with SK-MEL-28 melanoma; 96.4% (inactive) in the test on SK-MEL-2 melanoma; 90.1% (inactive) with EKVX NSCLC. Further, the growth in the test on SN12C renal was 97.5% (inactive); in the test with UO-31 renal, 93% (inactive); in the test with TK-10 renal, 99.9% (inactive); with ACHN renal, 104% (inactive); with CAKI-1 renal it was 104% (inactive); in the test with A498 renal, 105% (inactive). Besides, the growth with MOLT-4 leukemia was 92.4% (inactive).

With `Nc1ccc(/C=N/Nc2ccnc3c(N)cccc23)c2cccnc12`, the growth in the test with HCT-15 colon was -49.7% (active); with HT29 colon it was -22.5% (active); in the test on SNB-75 CNS, -99.7% (active); with SNB-19 CNS, 21.8% (inactive); with U251 CNS it was -63.4% (active); in the test on PC-3 prostate it was 15.8% (inactive). For the same compound, the growth in the test on SK-MEL-5 melanoma was 83.1% (inactive); in the test on UACC-62 melanoma, 89.5% (inactive); with LOX IMVI melanoma it was -90.9% (active); in the test on SK-MEL-28 melanoma, 105% (inactive); with SK-MEL-2 melanoma, 87.9% (inactive); with EKVX NSCLC, 32.2% (inactive). Also, the growth with SN12C renal is 71.1% (inactive); in the test on UO-31 renal, -58.8% (active); with TK-10 renal, -43.1% (active); in the test with CAKI-1 renal it was 31.9% (inactive); in the test with A498 renal, 77% (inactive); with CCRF-CEM leukemia, -25.6% (active). For the same compound, the growth in the test with MOLT-4 leukemia was -37.5% (active).

On to `Cn1cc(C2=C(c3cccc4ccccc34)C(=O)NC2=O)c2cc(Br)ccc21`, for which the growth in the test with HCT-15 colon is 91.3% (inactive); in the test on HT29 colon, 90.5% (inactive); in the test with SNB-75 CNS, 37.9% (inactive); in the test with SNB-19 CNS, 108% (inactive); in the test with U251 CNS, 91.7% (inactive); in the test on PC-3 prostate, 97.3% (inactive). Moreover, the growth with SK-MEL-5 melanoma is 93.5% (inactive); in the test on UACC-62 melanoma, 112% (inactive); in the test on LOX IMVI melanoma, 89.8% (inactive); in the test with SK-MEL-28 melanoma, 111% (inactive); in the test with SK-MEL-2 melanoma, 111% (inactive); with EKVX NSCLC it was 88.5% (inactive). The growth was 95.2% (inactive) in the test on SN12C renal; 80.8% (inactive) with UO-31 renal; 101% (inactive) with TK-10 renal; 69.2% (inactive) in the test with CAKI-1 renal; 69.8% (inactive) in the test on A498 renal; 84% (inactive) with CCRF-CEM leukemia. In the test on MOLT-4 leukemia, the growth is 77.1% (inactive).

In the case of `CS(=O)(=O)Nc1cc(-c2ccc3ncnc(Nc4ccc(F)c(Cl)c4)c3c2)cnc1Cl`, the growth in the test with HCT-15 colon is 8.37% (active); with HT29 colon, 9.63% (active); in the test with SNB-75 CNS, -15.9% (active); in the test with SNB-19 CNS it was 20.1% (inactive); with U251 CNS, 3.05% (active); in the test with PC-3 prostate it was -7.94% (active). Further, the growth with SK-MEL-5 melanoma was -93.5% (active); in the test on UACC-62 melanoma it was -8.21% (active); in the test with LOX IMVI melanoma, -23.8% (active); with SK-MEL-28 melanoma, 14.8% (inactive); in the test with SK-MEL-2 melanoma, -7.25% (active); with EKVX NSCLC, -3.92% (active). Moreover, the growth with SN12C renal was 10.2% (inactive); in the test on UO-31 renal it was -3.81% (active); with TK-10 renal, -14.5% (active); in the test on ACHN renal, 14.6% (inactive); in the test with A498 renal it was -59.3% (active); with CCRF-CEM leukemia it was 9.76% (active).

The values above are taken from PubChem BioAssay (NCI).
